FMDV antiviral: blocks foot and mouth disease virus | Potency, µM (series often up to 57.9 µM), inactives show at the top dose activity change, negative = inhibition, hits mostly inhibitors | FMDV antiviral cell-based qHTS | 410,000 compounds, 1.2% hits; calls by dose curve; tested in HEK293T cells; note: read-out not given here; nearly all actives have a fitted effect of over 45% in size
Vaccinia mCherry: vaccinia inhibition (mCherry reporter); Vaccinia virus mCherry reporter infection, fluorescence; Potency, µM (doses to about 36.5 µM), without a hit: top-dose activity change, negative = inhibition, most hits filed as inhibitors; 310,000 compounds, 0.63% hits; AID 720579; calls by dose curve; tested in A549 cells; note: nearly all actives have a fitted effect of over 35% in size
HCV inhibitor: inhibitors of hepatitis C virus infection. Huh7.5.1 HCVcc-Cre infection, luciferase reporter, 44 h. 340,000 compounds, 3.4% hits. Potency, µM (doses to about 41.8 µM), inactives show at the highest dose activity change, negative = inhibition, most hits filed as inhibitors; active = well fitted inhibition curve with a large enough effect; inconclusive = small, poorly fitted or top-dose-only effect, or another doubt; inactive = no such curve, though single readings can be large or run the other way
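Seed cells (1,000/well) for 4 h; treat with compound and infect with HCVcc-Cre, moi about 0.5. Incubate 44 h, then detect luciferase activity.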
VACV Venus inh: vaccinia inhibition (Venus reporter); Vaccinia virus Venus reporter expression, fluorescence; Potency, µM (titrated, usually from 36.5 µM), for the others: at the top dose activity change, negative = inhibition, hits mostly inhibitors; 330,000 compounds, 0.46% hits; AID 720580; calls by dose curve; tested in A549 cells; note: nearly all actives have a fitted effect of over 30% in size
Marburg entry inh: blocks Marburg virus binding to or entry into cells | Marburg virus pseudotyped entry inhibition, cell reporter | AID 540276 | Potency, µM (doses to about 37.8 µM), without a hit: at the highest dose activity change, negative = inhibition, hits mostly inhibitors | 300,000 compounds, 1.8% hits; calls by dose curve; tested in HEK293 cells
Lassa entry inh: Lassa virus entry inhibition; Lassa virus pseudotype entry inhibition, cell reporter; Potency, µM (series often up to 37.9 µM), for inactives: at the top dose activity change, negative = inhibition, hits mostly inhibitors; 300,000 compounds, 1.2% hits; AID 540256; calls by dose curve; tested in HEK293 cells; note: nearly all actives have a fitted effect of over 50% in size
* hit, by the source's call; i = inactive; ? = inconclusive; / = no result shown; [ ] = remark or other dose. A selection: hits, their analogues and other compounds. The true share with any hit is near 5.3%. % is set by controls: 0 for no effect and ±100 for the full control effect; potency is the fitted concentration of half-maximal effect.

SMILES	FMDV antiviral	Vaccinia mCherry	HCV inhibitor	VACV Venus inh	Marburg entry inh	Lassa entry inh
[O-]/C(=C(\C(=S)Nc1cccc2ccccc12)[n+]1ccccc1)c1ccc(Cl)s1	-6%	-10%	3%	-13%	13%	6%
COc1ccccc1CNC(=O)Cc1csc2nc(-c3ccc(Cl)cc3)cn12	-6%	-5%	/	-14%	/	?
CC(=O)NC1=NN(C(C)=O)C(C)(c2ccco2)S1 (configuration not stated)	-4%	?	17%	-14%	3.2µM*	-26%[46.1 µM]
COC(=O)[C@H]1O[C@@H](c2c(OC)c(OC)c(C)c(OC)c2OC)[C@H](C)[C@@H](O)[C@@H]1C	/	/	/	/	6%[14.2 µM]	/
O=C(CSc1nnc(COc2ccc(Cl)cc2)o1)Nc1ccccc1	21%	1%	/	0%	?	-28%[46.1 µM]
COCCNC(=O)c1cc2sc3ccccc3c2s1	34%	-26%	?	-20%	?	-8%
CCCCNC(=O)CCn1c(=O)c2ccccc2n(Cc2cccc(Cl)c2)c1=O	-3%	-12%	/	-9%	0%[46.1 µM]	1%[46.1 µM]
COc1ccc(CNC(=O)C2CCN(S(=O)(=O)c3ccc4c(c3)CCCN4C(C)=O)CC2)cc1	-20%	3%	/	-10%	/	-15%[46.1 µM]
CC(=O)c1sc(NC(=O)CCS(=O)(=O)c2ccccc2)nc1C	0%	/	13µM*	/	/	/
O=C1C(Cl)=C(NCCc2ccccc2)C(=O)c2ccccc21	-17%	-23%	?	25%	?	?
Cc1cc(N2CCN(C)CC2)nc2ccc(NC(=S)NCCC(C)C)cc12	6%	/	?	/	/	/
COC(=O)c1nc(NC(=O)c2cc(OC)c(OC)c(OC)c2)n[nH]1	-28%	-6%	6%	13%	4%[46.1 µM]	15%[46.1 µM]
CCn1c(C)nc2cc(C(=O)N/N=C(\C)c3ccccc3O)ccc21	36%	?	10µM*	?	?	-15%
Cc1nc(CN2C(=O)C3(CCC3)ON=C2c2cccc(Cl)c2)cs1	-15%	i	/	-2%	/	/
Cc1cc(-c2nn(-c3ccccc3F)cc2CN2CCCC(O)C2)c(C)s1 (configuration not stated)	-27%	/	3%	/	/	/
Cc1ccc(CN2CCOc3ccc(CN4CCC(Oc5cccnc5)CC4)cc3C2)o1	-16%	-10%	/	-8%	/	/
C/C(=N\NC(=O)c1ccc(O)cc1)c1ccc2c(c1)Nc1ccccc1S2	0%	-23%	10µM*	?	?	-13%[46.1 µM]
CC(=O)Nc1sc2c(c1C(c1ccccc1Cl)N1CCN(CCO)CC1)CCCC2 (configuration not stated)	-25%	-20%	11µM*	-10%	/	/
COc1ccc(NC(=O)c2ccc(-c3csc(C)n3)cc2)cc1	-7%	i	7.1µM*	4%	?	?
COc1cc(Nc2c3ccccc3nc3ccccc23)cc(OC)c1OC	-24%	?	?	?	2.8µM*	?
CC(C)(C)NC(=O)c1cccc(NC(=O)c2ccc(NC(=O)c3ccco3)cc2)c1	/	-4%	2.5µM*	-9%	?	?
C=C1C(=O)C23CCC4C(C)(C(=O)OC)CCCC4(C)C2CCC1(O)C3 (configuration not stated)	3.5µM*	7.9µM*	3.2µM*	11µM*	?	?
Cc1[nH]c2ccc(F)cc2c(=O)c1SC(F)(F)[C@@H](F)C(F)(F)F	/	/	/	/	-14%	/
Cc1nn2c(=O)cc(COC(=O)c3ccc(NC(=O)CCc4ccccc4)cc3)nc2s1	11µM*	-1%	/	-6%	/	2%[46.1 µM]
CCOC(=O)c1cnc(-n2nc(C)cc2C)nc1Nc1ccc(OC)cc1	13%	/	11µM*	/	?	?
SMILES	FMDV antiviral	Vaccinia mCherry	HCV inhibitor	VACV Venus inh	Marburg entry inh	Lassa entry inh
Cn1c2c(c(=O)n(C)c1=O)C(C(F)(F)F)(C(F)(F)F)N=C(CCC1CCCCC1)N2	14µM*	?	?	?	11µM*	2.6µM*
COc1ccc(-n2c(O)c(/C=N/Nc3nc(C)cc(C)n3)c3ccccc3c2=O)cc1OC	-14%	?	2.8µM*	?	?	?
COc1ccc(OCC(=O)Nc2ccc3c(c2)nc(CCN2CCC(C)CC2)n3C)cc1	11%	/	16%	/	/	/
C=C1C(O)[C@@H]2O[C@]3(CC[C@H](/C=C/C(C)[C@@H]4CC(C)=CC5(O[C@H](C[C@@](C)(O)CO)CCC5O)O4)O3)CC[C@H]2O[C@@H]1C(O)CC(C)[C@H]1OC2(CCCCO2)CCC1C (some centres not stated)	-14%	?	1.4µM*	10µM*	/	/
COC(=O)c1cc(=O)n(Cc2cccs2)c(=NCc2cccs2)s1	-14%	-10%	/	-8%	?	-21%[14.3 µM]
O=C(c1ccc(-c2ccccc2)cc1)C1CCCN(Cc2ccncc2)C1 (configuration not stated)	?	-14%	?	-17%	?	?
COc1cc(/C=C/c2[nH]c(=O)[nH]c(=O)c2[N+](=O)[O-])cc([N+](=O)[O-])c1O	-19%	/	6%	/	/	/
COc1ccc2c(c1)CC/C(=C\Nc1ccc3c(c1)OCO3)C2=O	/	-25%	7.1µM*	-10%	?	?
Cc1cc(S(=O)(=O)Nc2ccc(C(=O)NCC3(N(C)C)CCCCC3)cc2)ccc1F	-8%	-18%	-10%	-15%	-17%	4%
CCOc1ccc2nc(NC(=O)c3ccc(S(=O)(=O)N4CCOCC4)cc3)sc2c1	28µM*	9%	16%	-9%	9%	3%
Cc1cc(S(=O)(=O)NCCCn2ccnc2)c(C)cc1Cl	27%	i	-3%	-13%	-12%[46.1 µM]	5%[46.1 µM]
NC(=O)CC(NC(=O)Cc1cccc2ccccc12)c1ccc(NC2CC3CCC2C3)c([N+](=O)[O-])c1 (configuration not stated)	-8%	?	11µM*	-26%	/	/
Oc1cc(OCc2ccccc2)ccc1-c1[nH]ncc1-c1ccccc1	0%	?	34%	?	12%[46.1 µM]	-18%
O=[N+]([O-])c1c(NCCCO)cc(Sc2nc3ccccc3s2)c2nonc12	?	/	-27%	/	?	-26%
Cc1ccccc1CNC(=O)CCC(=O)N1CC2CCCN2c2ccccc21 (configuration not stated)	-19%	-22%	/	-12%	/	4%[46.1 µM]
Cc1ccc(NC(=O)c2nc(S(=O)(=O)Cc3ccccc3)ncc2Cl)cc1	28µM*	-23%	?	?	?	-17%
C=C(C)COc1ccc(-c2n[nH]c(C)c2Oc2ccccc2OC)c(O)c1	-27%	/	32µM*	?	?	?
CC(=O)n1cc(CO)c2ccccc21	-15%	-9%	12%	1%	/	/
CC(=O)c1cn(CC(=O)Nc2ccc(C)cc2C)c2ccccc12	?	/	5.6µM*	?	?	?
O=C(C[n+]1cccc(C(=O)Nc2ccccc2)c1)c1ccc([N+](=O)[O-])cc1	3%	-26%	11µM*	-3%	1%[46.1 µM]	-6%
CSc1cccc(NC(=S)N(CCCN2CCCC2)Cc2cccn2Cc2ccc(Cl)cc2)c1	40µM*	?	?	?	6.3µM*	2.8µM*
Cc1cc(/C=C(\C#N)C(=O)Nc2ccccc2)c(C)n1-c1ccc(C(=O)O)cc1	-24%	3%	?	11%	/	/
CCN(CC)c1ccc(C=C2C(=O)NC(=S)NC2=O)cc1	22µM*	/	?	/	/	/
O=[N+]([O-])c1ccc(S(=O)(=O)c2ccccc2)nc1	35µM*	-20%	?	?	/	/

From PubChem
